KB-3-1 cytotox = qHTS assay for MDR1-selective chemotherapeutics: Primary screen using the parental adenocarcinoma cell KB-3-1. 1.4% of 400,000 active. AID 1347075, 2019. KB-3-1 viability, CellTiter-Glo ATP luminescence, 72 h. Potency, µM (top dose mostly 46.1 µM), actives largely listed as cytotoxic; further: nearly all actives have a fitted effect of over 60% in size
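Cytotoxicity in the drug-sensitive parental line KB-3-1 was scored as loss of CellTiter-Glo luminescence following 72 h incubation with compound. Values come from curve fitting of normalized concentration-response data.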
ELG1 repair inh = qHTS screen for small molecules that inhibit ELG1-dependent DNA repair in human embryonic kidney (HEK293T) cells expressing luciferase-tagged ELG1; HEK293T ELG1-luciferase reporter, luminescence, 16 h; DNA damage induced by 5-fluorouridine; Potency, µM (series often up to 46.1 µM), most hits filed as inhibitors; 2.3% of 330,000 active; AID 504467, 2011; further: nearly all actives have a fitted effect of over 55% in size
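Luminescence from the luciferase reporter, measured 30 min after ONE-Glo reagent at room temperature, was the read-out. Beforehand, 2,000 cells per well were exposed for 16 hr at 37 °C to 5-fluorouridine together with compound or vehicle.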
KB-V1 cytotox = qHTS assay for MDR1-selective chemotherapeutics: Primary screen using the drug-selected MDR subline cells KB-V1; AID 1347076, 2019; KB-V1 MDR cells viability, CellTiter-Glo, 72 h; Potency, µM (series often up to 46.1 µM), hits mostly cytotoxic; 3.4% of 400,000 active; further: nearly all actives have a fitted effect of over 60% in size
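KB-V1 MDR subline cells in DMEM (phenol-red free, 10% FBS) exposed to compounds in qHTS concentration series for 72 h at 37 degrees C. Viability read by CellTiter-Glo luminescence; concentration-effect curves fitted after normalization and correction.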
SW480 rerep = A quantitative high throughput screen for small molecules that induce DNA re-replication in SW480 colon adenocarcinoma cells; SW480 DNA re-replication, Hoechst DNA content imaging, 48 h; Potency, µM (highest dose often 46.1 µM), usual class: activators; 1.8% of 340,000 active; AID 624297, 2012; further: nearly all actives have a fitted effect of over 55% in size
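Image-based read-out: total Hoechst fluorescence of nuclei (405 nm excitation, 500-530 nm emission), with hits raising the fraction of high-intensity nuclei. SW480 colon cells incubated 48 hr with compounds at 37 C.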
MCF10A rerep = A quantitative high throughput screen for small molecules that induce DNA re-replication in MCF 10a normal breast cells | MCF 10A DNA re-replication, Hoechst nuclear intensity, 48 h | Potency, µM (titrated, usually from 46.1 µM), actives largely listed as activators | 2.9% of 350,000 active | AID 624296, 2012; further: nearly all actives have a fitted effect of over 50% in size
Large screens that a line does not name were inactive. In the library only some 8.1% were active in any assay of this set; here they are far more common. The call rests on the fitted dose curve; in most records, active means well fitted curve in the direction sought with a large enough effect; inconclusive means small, poorly fitted or top-dose-only effect, or another doubt; inactive means no such curve, though single readings can be large; an effect the other way counts as inactive or inconclusive.

Cc1cnc(C(=O)Nc2ccc(F)cc2)cn1	ELG1 repair inh inconclusive, KB-V1 cytotox inconclusive
Cc1cc(N/N=C/c2ccc(Cl)cc2Cl)nc(NCc2ccccc2)n1	ELG1 repair inh inconclusive, KB-V1 cytotox 8.2µM, SW480 rerep inconclusive, MCF10A rerep inconclusive
Cc1ccc(-n2nc(C)c3c(C)c(CCC(=O)NCc4ccco4)c(C)nc32)cc1	ELG1 repair inh 23.1µM, MCF10A rerep inconclusive
O=C(NCCCn1ccnc1)c1cc(-c2cccs2)on1	KB-3-1 cytotox 15µM, ELG1 repair inh inconclusive, KB-V1 cytotox 15µM
Cc1cc(Br)ccc1NCc1ccccn1	ELG1 repair inh inconclusive, KB-V1 cytotox inconclusive, SW480 rerep 18µM, MCF10A rerep 18µM
CC(C)Oc1ccc(C(=O)NC(=S)Nc2ccc(Cl)c(C(=O)O)c2)cc1	ELG1 repair inh inconclusive
CCc1ccc2[nH]c(=O)c(CN(Cc3ccccc3OC)Cc3nnnn3Cc3ccco3)cc2c1	KB-3-1 cytotox 21µM, ELG1 repair inh 10µM, KB-V1 cytotox inconclusive, SW480 rerep inconclusive, MCF10A rerep inconclusive
CCOC(=O)N1CCC(NC(=O)CS(=O)(=O)Cc2nc(-c3cccc(Cl)c3)oc2C)CC1	ELG1 repair inh 14.6µM, SW480 rerep inconclusive
CC(/C=N/NC(=O)c1ccncc1)=C\c1ccc(C(C)C)cc1	ELG1 repair inh inconclusive, KB-V1 cytotox 10µM, MCF10A rerep inconclusive
O=C(C=C=Nc1ccccc1)C(=O)N=C=Cc1ccccc1	SW480 rerep inconclusive, MCF10A rerep 4.61µM
CN(CC1COc2ccccc2O1)C(=S)Nc1ccccc1F (stereo not given)	none
COc1ccc(C2=Nn3c(nnc3-c3ccc(OC)cc3)SC2)cc1	KB-3-1 cytotox 0.651µM, KB-V1 cytotox 1.3µM, SW480 rerep 1.84µM, MCF10A rerep 0.92µM
Cc1ccc2c(Cl)c(C(=O)Nc3ccc4c(c3)OCO4)sc2c1	ELG1 repair inh inconclusive, SW480 rerep 20.6µM, MCF10A rerep inconclusive
COC(=O)c1ccc2nc(-c3ccc(OC)c(OC)c3)c(Cc3ccsc3)n2c1	none (no result: ELG1 repair inh, SW480 rerep, MCF10A rerep)
CCC1(C)Cc2ccccc2-c2nc(-c3ccccc3)oc(=O)c21 (stereo not given)	KB-3-1 cytotox inconclusive, KB-V1 cytotox 16.4µM, MCF10A rerep inconclusive
Cc1cc(Br)ccc1NC(=O)C1CCN(S(=O)(=O)c2ccc(Br)s2)CC1	none (no result: ELG1 repair inh, SW480 rerep, MCF10A rerep)
COc1ccc(C(=O)Nc2ncccc2C)cc1S(=O)(=O)N1CCCc2ccccc21	KB-V1 cytotox inconclusive
Cc1ccc(N(CC(O)CON=C2c3ccccc3-c3ccccc32)S(C)(=O)=O)cc1 (stereo not given)	KB-V1 cytotox 23.1µM (no result: ELG1 repair inh)
CC(=O)Nc1ccc(NC(=O)CCc2nc3ccccc3c(=O)[nH]2)cc1	none
Cc1ccc(N(C(=O)c2nsc(Cl)c2Cl)C(C(=O)NC2CCCC2)c2ccc(O)cc2)cc1C (stereo not given)	KB-3-1 cytotox inconclusive
Cc1cc(Nc2ccc(Cl)cc2)nc(NCc2ccccc2)n1	KB-3-1 cytotox inconclusive, KB-V1 cytotox 21µM, SW480 rerep inconclusive, MCF10A rerep inconclusive
CCOC(=O)NCc1ccccc1	SW480 rerep inconclusive
Cc1nc2scc(C)n2c(=O)c1S(=O)(=O)Nc1cccc(C(F)(F)F)c1	KB-V1 cytotox inconclusive (no result: ELG1 repair inh, SW480 rerep, MCF10A rerep)
CCOc1ccccc1NC(=O)C(OC(=O)c1ccccc1O)c1ccccc1 (stereo not given)	KB-V1 cytotox 11.6µM
CCCCCCC(=O)NNC(=O)c1c(O)c2ccccc2n(CC)c1=O	KB-V1 cytotox inconclusive
CCCc1cc(C(=O)Cc2ccc(F)cc2)c(O)cc1O	MCF10A rerep inconclusive
COc1ccc(C(CNC(=O)CCNC(=O)c2ccccc2OC)N2CCCC2)cc1 (stereo not given)	ELG1 repair inh inconclusive, KB-V1 cytotox inconclusive
COCCN(C(=O)COC(=O)CCCc1c[nH]c2ccccc12)c1c(N)n(Cc2ccccc2)c(=O)[nH]c1=O	KB-V1 cytotox inconclusive (no result: ELG1 repair inh)
CCc1noc(C)c1C(=O)NC1CCCc2c1cnn2-c1ccc(C(C)(C)C)cc1 (stereo not given)	none
CC1CC(C)CN(C(=O)CSc2ncnc3sccc23)C1 (stereo not given)	KB-V1 cytotox 21µM
Cc1ccc(S(=O)(=O)N(CC2CO2)c2cccc([N+](=O)[O-])c2)cc1 (stereo not given)	KB-3-1 cytotox inconclusive, ELG1 repair inh inconclusive, SW480 rerep 18µM, MCF10A rerep inconclusive
COc1ccc(-c2nn(CCC#N)cc2C(=O)Nc2cccc(C(=O)O)c2)cc1OC	none
CC(=O)Oc1ccc2cc(-c3nc4c(s3)CCc3ccccc3-4)c(=O)oc2c1	KB-3-1 cytotox inconclusive (no result: ELG1 repair inh, SW480 rerep, MCF10A rerep)
O=C(CCN1C(=O)C2CCCCC2C1=O)Nc1ccc(Br)cc1F (stereo not given)	SW480 rerep inconclusive
O=C(NC(=S)Nc1ccccc1N1CCCCC1)c1ccco1	KB-3-1 cytotox inconclusive, ELG1 repair inh inconclusive, KB-V1 cytotox inconclusive, MCF10A rerep inconclusive
CCc1c(C(=O)NCCc2ccc(OC)c(OC)c2)[nH]c(C)c1C(C)=O	KB-V1 cytotox 14.6µM
C[C@H](CO)N1C[C@H](C)[C@H](CN(C)S(=O)(=O)c2ccc(F)cc2)OCc2cnnn2CCCC1=O	KB-3-1 cytotox inconclusive (no result: ELG1 repair inh, SW480 rerep, MCF10A rerep)
CC(=O)C1CCN(c2ncc(-c3cccc(N(C)C)c3)s2)CC1	none (no result: ELG1 repair inh, SW480 rerep, MCF10A rerep)
CC(=O)OC1COC(n2c(O)c(N=NC(N)=S)c3ccccc32)C(OC(C)=O)C1OC(C)=O (stereo not given)	KB-V1 cytotox inconclusive, SW480 rerep inconclusive, MCF10A rerep 0.65µM
Nc1[nH]n2c(=O)cc(-c3ccccc3)nc2c1N=Nc1ccc(S(N)(=O)=O)cc1	none
CCCn1nc(C(=O)NC2CCCc3ccccc32)c2ccccc2c1=O (stereo not given)	ELG1 repair inh 16µM, KB-V1 cytotox 23µM
O=C1CCC(c2ccc3c(c2)CCC3)=NN1	KB-3-1 cytotox 1.2µM, ELG1 repair inh inconclusive
O=C(NC(Cc1ccccc1)C(=O)N1CCN(c2ccc(F)cc2)CC1)c1ccccc1 (stereo not given)	KB-V1 cytotox inconclusive (no result: ELG1 repair inh, SW480 rerep, MCF10A rerep)
COc1ccc(-c2oc3ccc(N4CCOCC4)cc3c2C#CCO)cc1	KB-3-1 cytotox inconclusive, KB-V1 cytotox inconclusive, SW480 rerep inconclusive, MCF10A rerep 18µM (no result: ELG1 repair inh)
CCOc1ccc(C(C(=O)NC2CCCC2)N(Cc2ccccc2)C(=O)c2nsc(Cl)c2Cl)cc1 (stereo not given)	KB-3-1 cytotox 21µM, ELG1 repair inh inconclusive, KB-V1 cytotox inconclusive, SW480 rerep inconclusive
CCC1=Nc2cc(C(=O)NCc3ccccc3Cl)ccc2Sc2ccc(C)cc21	KB-3-1 cytotox 3.7µM, KB-V1 cytotox inconclusive (no result: ELG1 repair inh, SW480 rerep, MCF10A rerep)
Cc1ccc(-c2cc(C(=O)NNC(=O)c3csc(N4CCOCC4)n3)c3ccccc3n2)cc1	ELG1 repair inh inconclusive
